Data on five compounds can be found in PubChem BioAssay.

The test system of assay [1] is Plasmodium falciparum Sir2 (PF13_0152, Sir2A). As to the kind of experiment: pfSir2 binders on small-molecule microarrays, primary screen, biochemical, small-molecule microarray, 635 nm fluorescence (AID 1098).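 Note: score merges spot fluorescence intensity with its signal-to-noise ratio.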 The following applies: small-molecule microarray binding, fluorescence 635 nm; higher = more signal.
Assay [2] can be described thus: small-molecule microarray binders of probe aDKK1, primary screen, biochemical, biotinylated probe, 635/667 nm fluorescence (AID 1099).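 Note: score merges 667nm spot fluorescence with signal to noise across triplicate slides.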 The following applies: higher = more signal.
The nature of assay [3]: small-molecule microarray binders of probe aCHRDL2, primary screen, biochemical, biotinylated probe, 635/667 nm fluorescence (AID 1100). The following applies: higher = more signal.
Assay [4] is described as follows: splicing luciferase reporter signal modulators, primary screen, spliceosome inhibition project, cell-based, HEK293, splice +/- reporter (AID 1101).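 Note: HEK293 cells carrying a splicing-competent luciferase reporter gene; test concentration not given here.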 The settings on record: luminescence, 24 h, higher = more signal, called active from +8 up or from −8 down. (Reporter assays use an easily measured gene product as a stand-in for the process of interest.)
In assay [5] the target is Fibroblast growth factor 10 (Homo sapiens) (UniProt O15520). As to the kind of experiment: FGF10 binders on small-molecule microarrays, primary screen, biochemical, small-molecule microarray, 635 nm fluorescence (AID 1102). The following applies: FGF10 binding, fluorescence 635 nm, higher = more signal.
The subject of assay [6] is glycogen synthase kinase-3 (GSK3A per assay name; protocol says GSK3B). Briefly: GSK3 binders on small-molecule microarrays, primary screen, biochemical, small-molecule microarray, 635 nm fluorescence, GSK3A (AID 1103). Note: the record names both GSK3A and GSK3B. The settings on record: small-molecule microarray binding, fluorescence 635 nm; higher = more signal.
In assay [7] the target is Epidermal growth factor receptor (Homo sapiens) (UniProt P00533). As to the kind of experiment: EGFR binders on small-molecule microarrays, primary screen, biochemical, small-molecule microarray, 635 nm fluorescence (AID 1104).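 Note: score merges 667 nm emission intensity with spot signal to noise over triplicate slides.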 The settings on record: EGFR binding, higher = more signal.
Assay [8] deals with Follistatin-related protein 3 (Homo sapiens) (UniProt O95633). Briefly: FSTL3 binders on small-molecule microarrays, primary screen, biochemical, small-molecule microarray, 635 nm fluorescence (AID 1105).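 Note: score merges emission near 667 nm and signal to noise per printed spot across three slides.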 The following applies: FSTL3 binding, higher = more signal.
Assay [9] deals with Dickkopf-related protein 1 (Homo sapiens) (UniProt O94907). As to the kind of experiment: DKK1 binders on small-molecule microarrays, primary screen, biochemical, small-molecule microarray, 635 nm fluorescence scan (AID 1106).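 Note: score merges emission near 667 nm with signal to noise over three replicate slides.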 The settings on record: DKK1 binding, higher = more signal.
In assay [10] the test system is Inhibin beta A chain (activin A). Briefly: INHBA (activin A) binders on microarrays, primary screen, biochemical, small-molecule microarray, 635 nm fluorescence scan (AID 1107).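 Note: mouse activin A protein probed at 4.33 µg/mL on printed slides; score merges bound-protein fluorescence near 667 nm with spot signal-to-noise.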 The following applies: small-molecule microarray binding, higher = more signal.
Assay [11] has as its system Human papillomavirus type 1a protein E7 (residues 44-93). As to the kind of experiment: HPV1a E7 fragment binders on microarrays, primary screen, biochemical, small-molecule microarray, residues 44-93, 635 nm fluorescence (AID 1108).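 Note: E7 fragment applied at 1 µg/mL in TBST for 1 h at 4 C; score combines spot fluorescence with its signal to noise ratio.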 The following applies: small-molecule microarray binding, fluorescence 635 nm; higher = more signal.
Assay [12] is described as follows: modulators of HCV replicon luciferase signal, primary screen, HCV replication inhibitor project, Huh7 cells, luciferase reporter (AID 1109).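 Note: huh7 hepatoma cells harbouring a luciferase neomycin HCV replicon reporter; luciferase luminescence as measure of HCV replicon replication; test concentration not given here.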 The following applies: 48 h, higher = more signal. For orientation: A replicon is a self-replicating genome or part of one, used to study replication in cells.
Assay [13] deals with Left-right determination factor 2 (Homo sapiens) (UniProt O00292). Briefly: LEFTY2 binders on small-molecule microarrays, primary screen, biochemical, small-molecule microarray, 635 nm fluorescence scan (AID 1110). The settings on record: LEFTY2 binding, higher = more signal.
Assay [14] addresses Calmodulin-1 (Homo sapiens) (UniProt P0DP23). Briefly: CALM1 binders on microarrays, EGTA buffer, profiling panel, biochemical, small-molecule microarray, Cy5-labelled CALM1 (AID 1111).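 Note: labelled calmodulin applied in Tris saline Tween buffer holding calcium plus EGTA and DTT.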 The settings on record: Cy5-CALM1 binding fluorescence, higher = more signal.
For assay [15] the target is unchanged. Briefly: calcium-bound CALM1 binders on microarrays, profiling panel, artefact control for SMM control-protein annotation, biochemical, small-molecule microarray, Cy5-labelled CALM1, plus calcium (AID 1112).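 Note: score merges spot fluorescence with signal to noise from triplicate slides.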 The following applies: Cy5-CALM1 binding fluorescence, higher = more signal.
Assay [16] can be described thus: small-molecule microarray binders of probe aWnt5a, primary screen, biochemical, biotinylated probe, 635/667 nm fluorescence (AID 1113).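 Note: score merges 667 nm fluorescence intensity with signal-to-noise per printed feature.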 The settings on record: higher = more signal.
Assay [17] in a line: small-molecule microarray binders of probe aShh, primary screen, biochemical, biotinylated probe, 635/667 nm fluorescence (AID 1114).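 Note: probe is biotin-labelled aShh protein from a stem cell growth factor screen; measures binding of labelled protein to compounds printed on the slide; score merges feature fluorescence at 667 nm with signal-to-noise.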 The settings on record: higher = more signal.
A short description of assay [18]: small-molecule microarray binders of probe aNog, primary screen, biochemical, biotinylated probe, 635/667 nm fluorescence (AID 1115).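 Note: probe is biotinylated aNog protein used at 0.15 µg/mL for 1 h at 4 C; z-score combines 667 nm fluorescence of each spot with its signal to noise.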 The following applies: higher = more signal.
Assay [19] addresses Torsin-1A-interacting protein 1 (Homo sapiens) (UniProt Q5JTV8). Briefly: LAP1 binders from COS7 cell lysate, primary screen, small-molecule microarray, 635/667 nm fluorescence (AID 1116). The settings on record: COS7-hLAP1 lysate binding, 635 nm fluorescence, higher = more signal.
The target of assay [20] is Alpha-bungarotoxin (Bungarus multicinctus) (UniProt P60615). Briefly: alpha-bungarotoxin binders on microarray, profiling panel, artefact control for SMM control protein annotation, biochemical, small-molecule microarray, Alexa647 label, 635/667 nm fluorescence (AID 1117). The settings on record: alpha-BTX-A647 binding fluorescence, higher = more signal.

Each structure is given as a SMILES string. Active and inactive are the calls of the source.

Sequence of Torsin-1A-interacting protein 1 (Homo sapiens) (Q5JTV8 whole entry, looked up): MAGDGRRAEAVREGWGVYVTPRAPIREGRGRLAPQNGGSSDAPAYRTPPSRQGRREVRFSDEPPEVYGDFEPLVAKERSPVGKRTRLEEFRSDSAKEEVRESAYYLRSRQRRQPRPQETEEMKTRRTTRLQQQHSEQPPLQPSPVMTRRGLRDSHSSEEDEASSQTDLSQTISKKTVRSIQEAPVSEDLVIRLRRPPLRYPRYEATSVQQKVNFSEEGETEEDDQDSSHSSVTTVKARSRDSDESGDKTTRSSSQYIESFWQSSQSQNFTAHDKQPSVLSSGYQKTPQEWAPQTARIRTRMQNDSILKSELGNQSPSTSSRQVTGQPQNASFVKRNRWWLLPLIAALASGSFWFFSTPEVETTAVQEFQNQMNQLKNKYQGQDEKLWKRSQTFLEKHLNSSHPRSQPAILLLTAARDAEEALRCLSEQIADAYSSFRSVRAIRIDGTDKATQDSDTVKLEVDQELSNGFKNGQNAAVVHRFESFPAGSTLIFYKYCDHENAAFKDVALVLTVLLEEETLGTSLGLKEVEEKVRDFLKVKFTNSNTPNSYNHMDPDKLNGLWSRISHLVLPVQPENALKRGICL
Sequence of Follistatin-related protein 3 (Homo sapiens) (O95633 whole entry, looked up): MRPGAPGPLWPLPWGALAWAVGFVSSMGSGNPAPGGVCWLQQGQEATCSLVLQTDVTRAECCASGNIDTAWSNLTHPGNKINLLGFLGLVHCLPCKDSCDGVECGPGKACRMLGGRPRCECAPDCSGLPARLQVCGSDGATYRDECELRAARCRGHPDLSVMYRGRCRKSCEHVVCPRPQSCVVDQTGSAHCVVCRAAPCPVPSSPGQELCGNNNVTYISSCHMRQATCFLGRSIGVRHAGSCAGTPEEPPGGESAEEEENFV
Sequence of Dickkopf-related protein 1 (Homo sapiens) (O94907 whole entry, looked up): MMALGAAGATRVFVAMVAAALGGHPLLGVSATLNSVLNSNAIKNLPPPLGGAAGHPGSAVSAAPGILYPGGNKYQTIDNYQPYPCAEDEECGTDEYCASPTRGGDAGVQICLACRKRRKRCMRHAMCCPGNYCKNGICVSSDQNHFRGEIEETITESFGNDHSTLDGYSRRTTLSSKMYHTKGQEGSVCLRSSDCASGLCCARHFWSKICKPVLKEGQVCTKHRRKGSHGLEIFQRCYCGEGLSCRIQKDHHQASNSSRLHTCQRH
Sequence of Fibroblast growth factor 10 (Homo sapiens) (O15520 whole entry, looked up): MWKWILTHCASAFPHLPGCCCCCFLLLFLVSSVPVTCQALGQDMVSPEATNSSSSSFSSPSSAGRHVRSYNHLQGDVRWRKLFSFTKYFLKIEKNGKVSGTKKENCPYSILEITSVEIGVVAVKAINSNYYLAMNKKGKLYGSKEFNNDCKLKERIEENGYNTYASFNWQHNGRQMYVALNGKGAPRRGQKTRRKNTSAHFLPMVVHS
Sequence of Left-right determination factor 2 (Homo sapiens) (O00292 whole entry, looked up): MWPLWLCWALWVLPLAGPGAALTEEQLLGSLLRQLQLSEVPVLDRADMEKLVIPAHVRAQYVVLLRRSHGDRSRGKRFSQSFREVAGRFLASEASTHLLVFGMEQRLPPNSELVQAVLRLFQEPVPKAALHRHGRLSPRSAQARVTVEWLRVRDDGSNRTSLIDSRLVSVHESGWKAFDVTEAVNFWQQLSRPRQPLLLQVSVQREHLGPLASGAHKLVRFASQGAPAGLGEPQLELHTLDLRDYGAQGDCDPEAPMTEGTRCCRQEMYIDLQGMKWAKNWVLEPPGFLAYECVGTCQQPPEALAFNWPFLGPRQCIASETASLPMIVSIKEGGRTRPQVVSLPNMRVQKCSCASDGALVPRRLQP
Sequence of Alpha-bungarotoxin (Bungarus multicinctus) (P60615 whole entry, looked up): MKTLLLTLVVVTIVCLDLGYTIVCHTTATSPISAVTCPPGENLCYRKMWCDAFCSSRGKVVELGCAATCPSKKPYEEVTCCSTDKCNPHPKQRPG
Sequence of Epidermal growth factor receptor (Homo sapiens) (P00533 whole entry, looked up): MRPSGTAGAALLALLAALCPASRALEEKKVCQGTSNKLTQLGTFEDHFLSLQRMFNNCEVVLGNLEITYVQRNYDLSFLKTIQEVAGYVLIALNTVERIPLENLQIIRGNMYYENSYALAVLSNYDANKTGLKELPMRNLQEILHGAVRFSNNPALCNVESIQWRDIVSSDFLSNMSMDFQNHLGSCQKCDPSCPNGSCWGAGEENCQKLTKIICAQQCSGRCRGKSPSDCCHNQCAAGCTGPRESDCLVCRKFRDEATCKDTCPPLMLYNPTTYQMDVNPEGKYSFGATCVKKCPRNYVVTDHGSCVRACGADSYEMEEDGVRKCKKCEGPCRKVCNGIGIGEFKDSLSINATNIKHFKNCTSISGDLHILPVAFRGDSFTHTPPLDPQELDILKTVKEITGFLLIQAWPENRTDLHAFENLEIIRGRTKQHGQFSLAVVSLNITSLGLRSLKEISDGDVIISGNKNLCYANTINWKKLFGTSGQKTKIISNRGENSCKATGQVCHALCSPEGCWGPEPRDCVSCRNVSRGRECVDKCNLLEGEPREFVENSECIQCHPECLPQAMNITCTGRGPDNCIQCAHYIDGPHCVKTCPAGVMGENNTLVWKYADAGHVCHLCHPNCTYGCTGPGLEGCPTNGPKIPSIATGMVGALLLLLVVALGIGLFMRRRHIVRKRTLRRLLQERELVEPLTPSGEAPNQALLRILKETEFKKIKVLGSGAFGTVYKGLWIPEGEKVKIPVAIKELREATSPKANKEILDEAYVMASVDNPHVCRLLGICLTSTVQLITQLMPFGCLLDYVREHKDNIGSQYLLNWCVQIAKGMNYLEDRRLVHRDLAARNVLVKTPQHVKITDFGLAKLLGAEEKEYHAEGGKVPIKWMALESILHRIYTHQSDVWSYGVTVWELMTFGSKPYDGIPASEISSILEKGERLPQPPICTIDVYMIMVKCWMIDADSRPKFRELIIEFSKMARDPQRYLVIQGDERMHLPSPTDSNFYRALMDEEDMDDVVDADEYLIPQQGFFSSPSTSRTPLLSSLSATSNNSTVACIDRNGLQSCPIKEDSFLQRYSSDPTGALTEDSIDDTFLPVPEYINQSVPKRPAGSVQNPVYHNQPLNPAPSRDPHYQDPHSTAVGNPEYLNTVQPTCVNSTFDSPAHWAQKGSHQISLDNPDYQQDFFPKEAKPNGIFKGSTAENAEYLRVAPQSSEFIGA

For the compound `C[C@@H](OCc1ccccc1)C1NC(=O)[C@@]23C(=O)N[C@@H](Cc4ccccc4)C2[C@H](C)[C@@]2(C)O[C@H]2C3/C=C/C/C=C\CNC(=O)[C@@H]2CCCN2C1=O` (stereo not given in full), the composite z-score was -0.381 in assay [1]; -0.308 in assay [2]; -0.39 in assay [3]; 0.097 in assay [5]; -0.616 in assay [6]; -0.324 in assay [7]. Moreover, the composite z-score in [8] was 0.819; in assay [9], 0.34; in assay [10], 1.75; in [11] it was -2.3; in assay [13], -0.0437; in assay [14], -1.46. In addition, the composite z-score in assay [15] is -1.23; in [16], -0.197; in assay [17], -0.138; in [18], -0.247; in assay [19] it was -0.417; in [20], -0.236. Further, the z-score in assay [4] was 0.253 (inactive); in [12] it was -1.06.

Take `C=CCNC(=O)[C@@H]1[C@H]2C(=O)O[C@H](c3ccccc3)[C@H](c3ccccc3)N2[C@H](c2ccc(O)cc2)[C@@]12C(=O)Nc1ccccc12`: the composite z-score in assay [1] is 0.442; in assay [2], -0.0741; in [3], 0.363; in [5] it was 0.237; in assay [6] it was -0.608; in [7] it was -1.14. Moreover, the composite z-score was 0.133 in [8]; 0.131 in assay [9]; -0.287 in [10]; 0.197 in [11]; -1.01 in assay [13]; 0.439 in assay [14]. The composite z-score is 0.259 in assay [15]; -0.0758 in [16]; 0.0756 in [17]; 0.955 in assay [18]; -0.0205 in assay [19]; 1.33 in assay [20]. Moreover, the figures for the z-score in [4] and in assay [12] were 0.633 (inactive) and -0.603, respectively.

As for `CCN(CC)c1ccc(N2CC=CC34O[C@@H]5C=CCOC(=O)[C@@H]5[C@H]3C(=O)N(C(CO)C(C)C)[C@@H]4C2=O)cc1` (stereo not given in full), the composite z-score in assay [1] was -0.0952; in [2] it was -0.239; in [3] it was -0.202; in [5], -0.608; in [6], -0.142; in assay [7], -1.01. Further, the composite z-score is -0.586 in [8]; 0.0041 in assay [9]; 0.761 in assay [10]; -0.825 in assay [11]; -0.827 in assay [13]; -0.647 in assay [14]. Further, the composite z-score in assay [15] is -0.752; in [16], -0.129; in [17], -0.0626; in [18], -0.481; in [19], -0.257; in [20] it was -0.274. The z-score in assay [4] was -0.133 (inactive); in assay [12], -0.496.

On to `C=CCC(OC(C)=O)[C@@H]1[C@@H](N(Cc2ccc(-c3cccc(C(F)(F)F)c3)o2)C(=O)c2ccc(-c3ccccc3)cc2)c2cc(OCCCO)ccc2N1C(=O)Cc1ccc(OC)cc1` (stereo not given in full), for which the composite z-score was -0.0081 in [1]; 0.109 in [2]; 0.796 in assay [3]; -0.0385 in assay [5]; -0.661 in assay [6]; -0.574 in assay [7]. For the same compound, the composite z-score in [8] was -0.201; in assay [9], -0.361; in assay [10], 1.44; in [11] it was -0.0271; in [13], -0.236; in [14], -1.05. For the same compound, the composite z-score in [15] was 0.897; in assay [16], -0.104; in assay [17], -0.0931; in assay [18], -0.0086; in assay [19] it was -0.0085; in [20] it was 0.497. In addition, the values for the z-score in assay [4] and in assay [12] were -1.07 (inactive) and -0.169, respectively.

In the case of `O=C(NO)[C@]1(Cc2ccccc2)N=C(c2ccc(OCCCO)cc2)O[C@@H]1c1ccccc1`, the composite z-score in [1] is 1.3; in [2], 0.256; in [3], 0.694; in assay [5], -0.227; in assay [6], -0.371; in [7] it was -0.637. For the same compound, the composite z-score in assay [8] was 0.262; in assay [9] it was -0.546; in [10], -0.169; in assay [11], -0.281; in assay [13], -0.79; in [14], -0.271. For the same compound, the composite z-score in assay [15] was 0.309; in [16], -0.377; in [17] it was 0.157; in assay [18] it was 0.168; in [19], 0.395; in assay [20] it was 2.41. Besides, the z-score was -4.02 (inactive) in assay [4] and -1.73 in assay [12].
